Assay results from PubChem BioAssay AID1159580 (chemical genetic matrix, 2015).
Several values for one entry are separate records, joined by “and”; a condition that tells them apart may be missing. Identical values can stand only once. Among all 5,500 compounds or so, about 2,000 (36%) were called active. Roughly 18% stayed inconclusive and do not appear here. Rule as the data show it: active = normalized growth mostly below about 0.91 (no sharp cut-off); inconclusive = no clear call, values can overlap the other calls; inactive = mostly above about 0.92. The list shows a part of the results.

Assay: chemical genetic growth profiling, strain panel (AID 1159580);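 also: tested at 20 µM; growth read once vehicle control cultures reached saturation at 30 °C; 1 = growth at the plate median or of vehicle wells; lower values mean less growth of the strain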
Conditions: S. cerevisiae deletion strains, growth OD

Measured: normalized growth

C1N2CN3CN1CN(C2)C3
inactive: locus YAL013W, strain DEP1, hits give low values 0.975 | locus YAL021C, strain ccr4, hits give low values 0.986 | locus YAL026C, strain drs2, hits give low values 1 | locus YAL030W, strain snc1, hits give low values 0.993 | locus YBL061C, strain skt5, hits give low values 0.991 | locus YBR009C, strain hhf1, hits give low values 1.03 | locus YBR021W, strain FUR4, hits give low values 1.06 | locus YBR023C, strain chs3, hits give low values 0.984 | locus YBR171W, strain sec66, hits give low values 0.991 | locus YBR229C, strain ROT2, hits give low values 0.949 | locus YBR231C, strain swc5, hits give low values 1 | locus YBR279W, strain paf1, hits give low values 0.985 | locus YCL011C, strain gbp2, hits give low values 0.986 | locus YCL016C, strain dcc1, hits give low values 0.961 | locus YCL029C, strain bik1, hits give low values 0.977 | locus YCL061C, strain MRC1, hits give low values 0.987 | locus YCL069W, strain vba3, hits give low values 1 | locus YCR088W, strain abp1, hits give low values 0.982 | locus YDL005C, strain med2, hits give low values 0.999 | locus YDL035C, strain GPR1, hits give low values 0.989 | locus YDL040C, strain nat1, hits give low values 0.996 | locus YDL074C, strain BRE1, hits give low values 0.972 | locus YDL101C, strain DUN1, hits give low values 0.955 | locus YDL134C, strain PPH21, hits give low values 0.983 | locus YDL185W, strain tfp1, hits give low values 0.951 | locus YDL192W, strain arf1, hits give low values 0.972 | locus YDR001C, strain nth1, hits give low values 0.994 | locus YDR069C, strain doa4, hits give low values 1.03 | locus YDR101C, strain arx1, hits give low values 0.977 | locus YDR137W, strain rgp1, hits give low values 0.985 | locus YDR150W, strain NUM1, hits give low values 0.972 | locus YDR159W, strain sac3, hits give low values 1.04 | locus YDR162C, strain NBP2, hits give low values 0.954 | locus YDR195W, strain ref2 1.01 | locus YDR297W, strain sur2, hits give low values 0.986 | locus YDR318W, strain mcm21, hits give low values 0.98 | locus YDR334W, strain swr1, hits give low values 0.974 | locus YDR335W, strain msn5, hits give low values 0.997 | locus YDR388W, hits give low values 0.976 | locus YDR392W, strain spt3, hits give low values 0.923 | locus YDR502C, strain sam2, hits give low values 0.966 | locus YEL003W, strain gim4, hits give low values 1 | locus YEL037C, strain rad23, hits give low values 0.982 | locus YEL061C, strain CIN8 (second series), hits give low values 0.978 | locus YEL061C, strain CIN8, hits give low values 0.983 | locus YER015W, strain faa2, hits give low values 0.988 | locus YER016W, strain bim1, hits give low values 0.999 | locus YER110C, hits give low values 0.975 | locus YER111C, strain swi4, hits give low values 0.978 | locus YER155C, strain BEM2 (second series), hits give low values 0.991 | locus YER155C, strain BEM2, hits give low values 0.982 | locus YER167W, strain BCK2, hits give low values 0.984 | locus YFR010W, strain ubp6, hits give low values 0.988 | locus YGL078C, strain dbp3, hits give low values 0.942 | locus YGL086W, strain mad1, hits give low values 0.991 | locus YGL167C, strain pmr1, hits give low values 0.992 | locus YGL173C, strain kem1, hits give low values 0.994 | locus YGL227W, strain vid30, hits give low values 1 | locus YGL240W, strain doc1, hits give low values 0.999 | locus YGL248W, strain PDE1, hits give low values 0.973 | locus YGL253W, strain hxk2, hits give low values 0.998 | locus YGR078C, strain PAC10, hits give low values 0.973 | locus YGR135W, strain pre9, hits give low values 0.934 | locus YGR229C, strain SMI1, hits give low values 0.966 | locus YGR252W, strain gcn5, hits give low values 1.12 | locus YHR013C, strain ard1, hits give low values 0.95 | locus YHR027C, strain rpn1, hits give low values 0.99 | locus YHR030C, strain SLT2, hits give low values 0.99 and 0.968 | locus YHR079C, strain IRE1 (second series), hits give low values 0.974 | locus YHR079C, strain IRE1, hits give low values 0.929 | locus YHR094C, strain hxt1, hits give low values 0.976 | locus YHR129C, strain ARP1, hits give low values 0.978 | locus YHR142W, strain chs7, hits give low values 0.973 | locus YHR200W, strain rpn10, hits give low values 0.975 | locus YIL066C, strain RNR3, hits give low values 0.984 | locus YIL073C, strain SPO22, hits give low values 0.895 | locus YIL125W, strain kgd1, hits give low values 0.979 | locus YIR030C, strain dcg1, hits give low values 0.976 | locus YJL092W, strain hpr5, hits give low values 0.982 | locus YJL095W, strain BCK1 (second series), hits give low values 0.986 | locus YJL095W, strain BCK1, hits give low values 0.988 and 0.948 | locus YJL115W, strain asf1, hits give low values 0.985 | locus YJL129C, strain trk1, hits give low values 0.979 | locus YJL134W, strain LCB3, hits give low values 0.98 | locus YJL154C, strain vps35, hits give low values 0.991 | locus YJL164C, strain tpk1, hits give low values 0.99 | locus YJL166W, strain qcr8, hits give low values 0.964 | locus YJL168C, strain set2, hits give low values 0.985 | locus YJL187C, strain SWE1 (second series), hits give low values 0.975 | locus YJL187C, strain SWE1, hits give low values 0.988 | locus YJR043C, strain POL32, hits give low values 0.997 | locus YJR066W, strain TOR1, hits give low values 0.987
